Hits are enriched below; roughly 11% of the tested compounds scored in any of these assays.
SW480 rereplic: DNA re-replication induction in SW480 cells; 340,000 tested, 1.8% active; Potency, µM (series often up to 46.1 µM), for the others: top-dose re-replication activation, actives largely listed as activators; AID 624297; SW480 DNA re-replication, Hoechst DNA content imaging, 48 h; note: potency is the fitted concentration of half-maximal effect; % of control where 0% means no effect; nearly all actives have a fitted effect of over 55% in size
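Compounds, transferred as 23 nL by pin tool, were incubated with cells for 48 hr; DNA content per nucleus was then quantified by Hoechst staining and fluorescence plate imaging.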
RORg inh: ROR gamma (mouse) transcription inhibition | P51450 | Drosophila S2 Gal4-RORgamma UAS-luciferase reporter, 20 h | Potency, µM (top dose mostly 53.6 µM), for the others: at the highest dose activity change, negative = inhibition, actives largely listed as inhibitors | 310,000 tested, 5.4% active; note: potency is the fitted concentration of half-maximal effect; % is set by controls: 0 for no effect and ±100 for the full control effect; nearly all actives have a fitted effect of over 60% in size
Target sequence (P51450 whole entry, looked up, the tested form may be a part): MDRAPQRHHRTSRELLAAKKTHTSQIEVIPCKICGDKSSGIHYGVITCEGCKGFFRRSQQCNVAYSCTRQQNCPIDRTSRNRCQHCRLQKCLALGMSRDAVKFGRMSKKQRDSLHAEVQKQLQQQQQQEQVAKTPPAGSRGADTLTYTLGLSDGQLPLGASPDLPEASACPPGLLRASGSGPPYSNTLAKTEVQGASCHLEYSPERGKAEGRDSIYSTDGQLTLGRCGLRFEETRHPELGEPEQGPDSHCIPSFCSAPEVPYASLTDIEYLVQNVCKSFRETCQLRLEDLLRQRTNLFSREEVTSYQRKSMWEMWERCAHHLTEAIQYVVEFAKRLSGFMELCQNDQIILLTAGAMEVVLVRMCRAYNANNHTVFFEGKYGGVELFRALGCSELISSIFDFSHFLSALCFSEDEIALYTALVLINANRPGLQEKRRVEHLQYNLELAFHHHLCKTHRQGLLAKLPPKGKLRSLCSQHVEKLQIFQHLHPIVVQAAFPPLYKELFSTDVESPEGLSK
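Read-out: Photinus luciferase luminescence; inhibitors lower reporter signal. Insect Schneider cells with Gal4-ROR gamma fusion under metallothionein promoter, UAS reporter; 700 uM final copper sulfate induction, 20 hr, ambient temperature.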
MCF10A rereplic: induces DNA re-replication in MCF 10a normal breast cells; 350,000 tested, 2.9% active; MCF 10A DNA re-replication, Hoechst nuclear intensity, 48 h; Potency, µM (titrated, usually from 46.1 µM), inactives show at the top dose activity, positive = re-replication, most hits filed as activators; note: potency is the fitted concentration of half-maximal effect; % of control where 0% means no effect; nearly all actives have a fitted effect of over 50% in size
Gal4-VP16 FLuc: inhibits Gal4-VP16 luciferase reporter, ROR gamma counter-screen; 310,000 tested, 3.5% active; AID 2546; Drosophila S2 Gal4-VP16 UAS-luciferase, luminescence, 20 h; Potency, µM (highest dose often 53.6 µM), for the others: at the highest dose activity, negative = inhibition, most hits filed as inhibitors;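 note: Gal4-VP16 expression switched on by copper sulfate through the metallothionein promoter; potency is the fitted concentration of half-maximal effect; % is set by controls: 0 for no effect and ±100 for the full control effect; nearly all actives have a fitted effect of over 50% in size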
IL1B secr inh: inflammasome signaling inhibition, IL-1 beta readout; THP-1 LPS/ATP IL-1B secretion, AlphaLISA, 16 h; active compounds read low; activity change, % at 57.5 µM; 360,000 tested, 4.7% active; in the data active = activity change below about -50%; inconclusive = mostly about -30% to -49%; note: % is set by controls: 0 for no effect and ±100 for the full control effect
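THP-1 cells pretreated 1 hr with compounds (up to 57.5 uM final), then stimulated with LPS (250 ng/mL final) plus ATP (1.25 mM final); secreted IL-1B measured by AlphaLISA after 16 hr, decreased signal indicating inhibition.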
Starred values were filed as active, the others as inactive; ? = inconclusive; nt = not tested or not shown; [ ] = dose if it differs, or a comment. Unless noted, calls come from the whole dose curve; as a rule, active = well fitted curve in the direction sought with a large enough effect; inconclusive = small, poorly fitted or top-dose-only effect, or another doubt; inactive = no such curve, though single readings can be large; an effect the other way counts as inactive or inconclusive.

SMILES	SW480 rereplic	RORg inh	MCF10A rereplic	Gal4-VP16 FLuc	IL1B secr inh
CCNc1nc(N2CCOCC2)nc(N(c2ccccc2)c2ccccc2)n1	0.4%	42.1%	-0.6%	2.5%	32.7
Cc1ccc(/C=C/c2nc3ccccc3[nH]2)o1	?	11.2µM*	?	-11.5%	-73.2*
OCC1(Cc2ccccc2)CCCN(Cc2ccc(-c3ccco3)cc2)C1 (configuration not stated)	20.4%	1.9%	?	4.7%	-84.0*
COc1ccc2nc(C)cc(Nc3ccc(N4CCOCC4)cc3)c2c1	4.9%	-22.3%	-1.7%	-0.1%	nt
Cc1cc(Oc2ccc(Cl)cc2)nc(-c2ccccn2)n1	34.0%	0.631µM*	?	5.62µM*	46.1
CCN1CCN(CCC(=O)Nc2ccc(F)c(F)c2)CC1	-1.7%	21.0%	-0.5%	12.7%	22.0
Cc1cc(N2CCN(C)CC2)nc2ccc(NC(=O)CCC(=O)NCCC(C)C)cc12	?	25.5%	?	-13.2%[10 µM]	0.8
CC(CN1CCCCC1)OC(=O)CCc1ccccc1 (configuration not stated)	4.1%	-2.5%	21.5%	2.2%	-4.1
Cc1cc(C)c(S(=O)(=O)/N=C2\C=C(NS(=O)(=O)c3ccccc3)C(=O)c3ccccc32)c(C)c1	-5.8%	-9.3%	14.3%	6.8%	29.7
CCOc1ccc(NC(=O)C2=NN(c3ccccc3)C(=O)CC2)cc1S(=O)(=O)N1CCCCC1	-3.2%	nt	0.0%	nt	-10.2
Cc1nc([N+](=O)[O-])c(N2CCN(Cc3ccccc3)CC2)n1Cc1ccccc1	1.5%	-5.3%	22.7%	5.5%	?
Nc1ccc2nc(-c3ccccn3)[nH]c2c1	0.9%	20µM*	15.0%	?	-17.7
NC(=O)C1CCN(CC(O)COCc2ccccc2Cl)CC1 (configuration not stated)	-6.5%	-8.7%	?	-8.0%	7.2
COC(=O)CNC(=S)NC(=O)c1ccc(C(C)(C)C)cc1	-4.9%	6.31µM*	?	-21.6%[10 µM]	3.8
CNc1nc(NCc2ccccc2)c2ccccc2n1	14.6%	40.3%	?	-17.1%	nt
Cc1cc(/C=C(/C#N)C(=O)Nc2ccccc2)c(C)n1-c1cccnc1	0.9%[9.22 µM]	18.3%	22.0%	-3.4%	-59.5*
Cc1cc2nc(Sc3c([N+](=O)[O-])nc(C)n3Cc3ccccc3)[nH]c2cc1C	?	12.6µM*	20.6µM*	8.91µM*	-97.6*
CC(=O)c1cc(NC(=O)c2ccc(C)cc2)c(=O)oc1C	?	?	?	?	-106.1*
CCOC(=O)c1c(NC(=O)CSc2nnc(-c3cccnc3)o2)sc(C(C)=O)c1C	-4.3%	10µM*	11.0%	?	11.8
COc1ccc(CCCn2ncc3c2nc(N)n2nc(-c4ccco4)nc32)cc1	nt	36.7%	nt	-18.9%	nt
COc1ccc(-c2c(O)c3c(OC)c4c(cc3oc2=O)OC(C)(C)C=C4)cc1	nt	-42.9%	nt	-17.4%	nt
COc1ccc(CC(N)c2csc(NC(=O)c3cccc(OC(F)(F)F)c3)n2)cc1 (configuration not stated)	nt	nt	nt	nt	-60.2*
CCN(CC)CCNC(=O)CCc1c(C)nc2c(c(C)nn2-c2ccc(C)cc2)c1C	?	?	?	?	0.0
Cc1ccc(NCSc2ccc(Cl)cc2)cc1	13.2%	nt	9.0%	nt	?
CN1C(=O)C(O)(CC(=O)c2ccncc2)c2ccccc21 (configuration not stated)	?	-68.3%	?	13.2%	-52.8*
SMILES	SW480 rereplic	RORg inh	MCF10A rereplic	Gal4-VP16 FLuc	IL1B secr inh
CCCCCCN1C[C@@H](n2cc(-c3ccc(F)cc3)nn2)[C@H](O)C[C@@H]1c1ccccc1	nt	nt	nt	nt	-10.4
CCCC(=O)Nc1ccc(C(=O)NNC(=S)NC(=O)c2cccs2)cc1	-3.2%	10µM*	?	-22.1%	13.8
CCCCCC(=O)NC(=S)Nc1ccccc1C(=O)OC	0.1%	14.1µM*	2.2%	?	45.1
Cc1occc1-c1nnc(SCC(=O)Nc2nc(C(C)(C)C)cs2)o1	?	?	14.6µM*	?	-0.5
COc1ccc(CC(=O)NCC2CCCCC2)cc1OC	5.8µM*	4.8%	0.8%	12.0%	15.5
COc1ccc(OCCC(=O)NC2=NCCS2)cc1	-8.5%	?	-0.8%	-21.3%	1.3
COc1cccc(CNC(=O)c2ccc(F)c(S(=O)(=O)N3CCCCC3)c2)c1	nt	nt	nt	nt	23.8
CCc1cc(-c2[nH]ncc2-c2ccc(OC)cc2)c(O)cc1O	11.1%	-13.0%	-22.9%	1.6%	-83.0*
Cc1ccc(SCCNC(=S)Nc2cc(C)cc(C)c2)cc1	-1.2%	5.01µM*	?	7.94µM*	-3.3
Fc1ccc(C(c2nnnn2C2CCCC2)N2CCN(Cc3ccccc3)CC2)cc1 (configuration not stated)	-2.4%	11.0%	1.1%	4.9%	-53.6*
Clc1cccc(-c2nnc(SC/C=C/c3ccccc3)n2Cc2ccco2)c1	?	-8.3%	?	11.4%	-84.4*
Cc1cc(NC(=O)CCC(=O)N(Cc2ccco2)C2(C(=O)NC3CCCC3)CCCCC2)no1	0.7%	12.5%	0.1%	-2.5%	-4.1
CCOc1ccc(-n2c(CCc3ccccc3)n[nH]c2=S)cc1	0.8%	?	4.1%	?	5.2
CC(=O)N1c2ccc(C)cc2C(c2ccccc2)CC1C (configuration not stated)	9.6%	?	?	21.5%	-55.4*
COC(=O)c1ccc(COC(=O)CCNS(=O)(=O)c2ccc(C)c(C)c2)cc1	-17.3%	nt	7.6%	nt	-2.1
Cc1ccccc1Oc1ccc2c(c1)[C@@H]1C[C@H](N(C)C(=O)c3ccc(C#N)cc3)[C@H]([C@H](C)O)C(=O)N1CC2	3.2%	nt	-8.4%	nt	-23.4
O=C(CSc1ccc(Cl)cc1)NC(=O)NCc1ccco1	-3.3%	?	1.4%	0.7%	-83.1*
O=C(Nc1ncc(Cc2ccc(C(F)(F)F)cc2)s1)c1ccc(-c2cccc([N+](=O)[O-])c2)o1	nt	5.62µM*	?	7.08µM*	-7.0
CCCc1sc(N/N=C/c2ccccn2)nc1-c1ccc(Br)cc1	?	1.58µM*	?	1.41µM*	71.5
CCOC(=O)C1=C(C)N=c2s/c(=C\c3cccc(OCC(=O)O)c3)c(=O)n2C1c1ccccc1OC (configuration not stated)	0.7%	16.1%	-5.4%	-2.5%	1.2
CCCCCN1C=CC(=C2C(=O)c3ccccc3C2=O)C=C1	7.8%	1.12µM*	7.4%	1.26µM*	-18.2
COC(=O)C/C=C1\c2ccccc2C(OC)C1C (configuration not stated)	nt	-3.2%[10 µM]	nt	-0.6%[10 µM]	nt
